Avidin bead fluor: green autofluorescence of compounds with avidin beads – biophysical, 488/530 nm, flow cytometry, artefact control, profiling panel; compound fluorescence 488/530 nm; stronger effect = higher value; fluorescence (KMESF) at 10 µM; hit rate 0.38% among 220,000; in the data active means fluorescence above about 47
RGS8-Gao: RGS8-Galphao binding modulators, primary screen, biochemical, multiplexed bead flow cytometry; actives lie on both sides; response (percent of control binding), % at 10 µM; hit rate 0.34% among 220,000; AID 1423, 2008; in the data active means response below about 60% or above about 140%; inactive means in between;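 further: Galphao activated as the GDP aluminium fluoride complex binding bead-coupled RGS8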
RGS7-Gao reg: RGS7-Galphao binding modulators, primary screen, biochemical, multiplexed bead flow cytometry. hit rate 0.35% among 220,000. binding response (% of control), % at 10 µM. AID 1439, 2008. actives lie on both sides; in the data active means binding response below about 49% or above about 150%; inconclusive means no clear call, values can overlap the other calls; inactive means in between;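 further: fluorescent Galphao held in activated GDP-AlF4 state binding bead-coupled RGS7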
GSH bead fluor: compound fluorescence on glutathione beads, profiling panel, artefact control, biophysical, 488/530 nm, flow cytometry; GSH beads flow cytometry, compound fluorescence 488/530 nm; stronger effect = higher value; AID 1776, 2009; hit rate 0.25% among 190,000; fluorescence (KMESF) at 10 µM; in the data active means fluorescence above about 89;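 further: glutathione beads carrying GST-tagged Bcl family fusion proteins plus one bare bead set; values are compound well signal with DMSO vehicle wells as background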
RGS4-Gao reg: modulators of RGS4 binding to Galphao, primary screen, biochemical, multiplexed bead flow cytometry | Guanine nucleotide-binding protein G(o) subunit alpha (Homo sapiens), P09471 | hit rate 0.33% among 220,000 | binding response (% of control), % at 10 µM | actives lie on both sides; in the data active means binding response below about 49% or above about 150%; inactive means in between;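 further: fluorescent Galphao activated with aluminum fluoride binding bead-coupled RGS4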
RGS16-Gao HTS: modulators of RGS16 binding to Galphao, primary screen, biochemical, human proteins, multiplexed bead flow cytometry. Regulator of G-protein signaling 16 (Homo sapiens) + Guanine nucleotide-binding protein …. bead-based flow cytometry RGS16-Galphao binding, fluorescence; actives lie on both sides. binding response (% of control), % at 10 µM. hit rate 0.38% among 220,000. AID 1441, 2008;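 further: Galphao activated by GDP with aluminum fluoride before binding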
RGS-Gao: modulators of RGS–Galpha-o binding, primary screen, biochemical, multiplexed beads, flow cytometry, RGS4/7/8/16/19; shares compounds with RGS16-Gao HTS; multiplexed bead flow cytometry; AID 1504, 2009; RGS4–Galpha-o binding response, % at 10 µM; hit rate 99% among 1,600;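 further: fluorescently labeled Galpha-o bound to GDP with aluminium fluoride binding biotinylated RGS beads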
Avidin counter: disruption of biotin probe capture by avidin, counter-screen for RGS protein interaction modulators, biochemical, flow cytometry, bead-based; shares compounds with RGS16-Gao HTS; streptavidin beads, fluorescein-biotin binding; inhibition, % at 10 µM; 1,700 tested, under 10 active;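 active means inhibition above 50%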;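 further: median green fluorescence of gated singlet beads compared with DMSO control wells; 0% = DMSO wells and 100% = complete loss of bead fluorescence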
RGS8-Gao single: RGS8-Galphao binding modulators, confirmation, biochemical, multiplexed bead flow cytometry, single concentration; shares compounds with RGS16-Gao HTS; bead-based flow cytometry RGS8-Galphao binding, fluorescence; actives lie on both sides; binding response (% of control), % at 10 µM; hit rate 3% among 1,700; AID 1836, 2009; in the data active means binding response below about 72% or above about 130%; inactive means in between;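 further: Galphao activated as GDP AlF4 complex before binding bead RGS8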
RGS7-Gao confirm: RGS7-Galphao binding modulators, confirmation, biochemical, multiplexed bead flow cytometry, single concentration; AID 1837, 2009; response (percent of control binding), % at 10 µM; bead-based flow cytometry RGS7-Galphao binding; actives lie on both sides; hit rate 7.8% among 1,700; shares compounds with RGS16-Gao HTS; in the data active means response below about 75% or above about 130%; inactive means in between;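 further: fluorescent Galphao activated with GDP and aluminum fluoride binding bead-coupled RGS7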
RGS16-Gao conf: modulators of RGS16-Galphao protein binding, confirmation, biochemical, single concentration, multiplexed bead flow cytometry. shares compounds with RGS16-Gao HTS. hit rate 4% among 1,700. AID 1838, 2009. bead-based flow cytometry; actives lie on both sides. response (% of control binding), % at 10 µM; in the data active means response below about 74% or above about 130%; inactive means in between;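 further: Galphao activated as the GDP aluminium fluoride complex binding bead-coupled RGS16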
RGS4-Gao single: modulators of RGS4-Galphao protein binding, confirmation, biochemical, single concentration, multiplexed bead flow cytometry | hit rate 4% among 1,700 | shares compounds with RGS16-Gao HTS | AID 1840, 2009 | actives lie on both sides | binding response (% of control), % at 10 µM; in the data active means binding response below about 74% or above about 130%; inactive means in between
RGS19-Gao conf: regulators of RGS19-Galphao binding, confirmation, biochemical, single point, multiplexed bead flow cytometry; bead-based flow cytometry RGS19-Galphao binding; actives lie on both sides; shares compounds with RGS16-Gao HTS; response (percent of control binding), % at 10 µM; hit rate 5% among 1,700; in the data active means response below about 50% or above about 160%; inactive means in between;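 further: 100% = no compound control and 0% = blank background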
Target sequence (P09471 whole entry, looked up): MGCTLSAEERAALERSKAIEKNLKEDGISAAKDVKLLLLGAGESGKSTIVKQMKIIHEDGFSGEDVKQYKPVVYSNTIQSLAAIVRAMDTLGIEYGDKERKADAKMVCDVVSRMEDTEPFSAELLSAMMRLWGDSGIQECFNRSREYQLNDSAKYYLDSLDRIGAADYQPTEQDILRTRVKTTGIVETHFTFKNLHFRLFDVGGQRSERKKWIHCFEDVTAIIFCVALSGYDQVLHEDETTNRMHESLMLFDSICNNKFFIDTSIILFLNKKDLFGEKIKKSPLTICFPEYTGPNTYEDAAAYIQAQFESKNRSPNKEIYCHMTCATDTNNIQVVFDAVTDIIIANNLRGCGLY
Target sequence (P49795 whole entry, looked up): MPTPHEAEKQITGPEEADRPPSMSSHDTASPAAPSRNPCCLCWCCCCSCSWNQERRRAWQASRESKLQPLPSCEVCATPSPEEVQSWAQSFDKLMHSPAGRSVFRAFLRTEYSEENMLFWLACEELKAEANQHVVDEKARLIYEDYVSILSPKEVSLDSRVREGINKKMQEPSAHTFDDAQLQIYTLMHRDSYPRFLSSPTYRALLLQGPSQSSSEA
Active calls of the source: *; i = inactive; ? = inconclusive; . = no result shown; [ ] = remark or other dose. A selection: hits, their analogues and other compounds. The true share with any hit is near 1.2%. Unless noted, how the calls were made is not given here.

SMILES	Avidin bead fluor	RGS8-Gao	RGS7-Gao reg	GSH bead fluor	RGS4-Gao reg	RGS16-Gao HTS	RGS-Gao	Avidin counter	RGS8-Gao single	RGS7-Gao confirm	RGS16-Gao conf	RGS4-Gao single	RGS19-Gao conf
Cc1cc(C)cc(OCC(=O)OCC(=O)Nc2c(C)n(C)n(-c3ccccc3)c2=O)c1	11	139	153*[activator]	14	145	145	145*	1	103	100	101	102	98
CCOC(=O)C(=O)Nc1ccccc1C(N)=O	.	.	.	47	.	.	.	0	105	108	103	108	56
COC(=O)c1c(-c2ccc(C(C)(C)C)cc2)csc1NC(=O)C1C2CCC(O2)C1C(=O)O (centres undefined)	3	75	125	10	94	5.6*	94*	3	84	135*[activator]	73*	96	76
Cc1ccc(N(CCC#N)C(=O)CCl)cc1C	9	80	92	7	95	21*	95*	0	101	102	103	104	107
O=C(CSc1nnc(-c2ccncc2)o1)Nc1ccccc1Cl	130*	115	215*[activator]	28	133	250*[activator]	133*	-1	100	102	101	101	100
CCOc1ccc(NC(=O)CSC(N)=O)cc1	5	163*[activator]	106	43	100	243	100*	1	103	90	100	95	91
COc1cc(OC)c(OC)cc1NC(=O)CC1COc2ccccc2O1 (centres undefined)	8	102	102	17	105	105	.	.	.	.	.	.	.
COc1cc(/C=C(\C#N)c2nc3ccccc3n2C)cc(OC)c1O	22	100	100	11	101	102	.	.	.	.	.	.	.
Cn1c(=O)c2c(nc(SCCN3CCOCC3)n2Cc2ccc(F)cc2)n(C)c1=O	5	158*[activator]	133	27	139	i	139*	0	103	106	106	101	112
c1ccc(Cn2nnc(CNc3ccccc3)c2-c2c(CNc3ccccc3)nnn2Cc2ccccc2)cc1	8	95	?	.	92	89	.	.	.	.	.	.	.
O=C(CCC(=O)Nc1ccc(Cl)cc1Cl)NNC(=O)Nc1ccccc1	9	99	?	19	101	99	.	.	.	.	.	.	.

Bioassay records as filed in PubChem BioAssay.
